V-ATPase pH: regulators of yeast V-ATPase proton transport. S. cerevisiae, pHLuorin cytosolic pH fluorescence. response, % at 10 µM. actives 0.37% (n = 350,000). AID 504577; in the data active means response mostly above about 7.3%, no sharp cut-off; inactive means mostly below about 5.4%; further: actives read high
NALP1 yeast inh: blocks the NALP1 inflammasome reconstituted in yeast; actives 0.61% (n = 280,000); S. cerevisiae NALP1/ASC/caspase-1 growth, X-gal OD620, 72 h; inhibition, % at 10 µM; in the data active means inhibition mostly above about 24%, no sharp cut-off; inactive means mostly below about 32%
NALP3 yeast inh: NALP3 inhibition in yeast; Yeast reconstituted NLRP3/ASC/caspase-1, beta-gal luminescence, 24 h; actives 0.39% (n = 330,000); inhibition, % at 10 µM;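 active means inhibition of 50% or more; inactive means inhibition below 50%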
TIM10 inh: inhibits growth of TIM10 yeast strain. S. cerevisiae TIM10 strain growth, BacTiter-Glo luminescence, 24 h. inhibition, % at 10 µM. actives 1.4% (n = 330,000). AID 463195;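 active means inhibition of 40% or more at the single tested concentration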;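 further: wild-type TIM10 isogenic control strain grown at permissive 25 °C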
tim10-1 inh: growth inhibitors of tim10-1 mutant yeast; S. cerevisiae tim10-1 ts strain growth, BacTiter-Glo, 24 h; inhibition, % at 20 µM; actives 2.2% (n = 330,000); AID 463190;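 active means inhibition of at least 40%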;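 further: mutant grown at 25 °C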
tim23-1 inh: growth inhibitors of tim23-1 mutant yeast; actives 1.3% (n = 330,000); S. cerevisiae tim23-1 growth, BacTiter-Glo luminescence, 24 h; AID 463212; inhibition, % at 20 µM;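 active means growth inhibition of the mutant yeast at or above 50%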;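 further: temperature-sensitive mutant grown at 25 °C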
tim10-1 confirm: tim10-1 yeast growth inhibition, confirmed | actives 56% (n = 7,400) | AID 463213 | S. cerevisiae tim10-1 ts strain growth, BacTiter-Glo, 24 h | shares compounds with tim10-1 inh | inhibition, % at 20 µM;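 active means inhibition of yeast growth at or above a set limit in either of two repeat tests at 20 µM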;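 further: tim10-1 mutant grown at permissive 25 °C to find synthetic lethal compounds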
A number is an active result; n = inactive; x = no result given. In the library only some 4.2% were active in any assay of this set; here they are far more common.

SMILES | V-ATPase pH | NALP1 yeast inh | NALP3 yeast inh | TIM10 inh | tim10-1 inh | tim23-1 inh | tim10-1 confirm
CCCCNC(=O)CC1Nc2ccccc2NC1=O (centres undefined) | n | x | n | n | n | n | x
C=CCOc1ccc(/C(CC)=N/O)c(OC)c1 | n | n | n | n | n | n | x
CCN(CC)c1ccc(NC(=O)CSc2n[nH]c(-c3ccco3)n2)cc1 | n | x | n | n | n | n | x
CCCCc1ccc(NC(=S)NCC2CCCO2)cc1 (centres undefined) | n | n | n | n | 45.1 | n | 33.5
COc1cccc(CNC(=S)Nc2cc(OC)ccc2OC)c1 | n | n | n | n | 45.0 | n | n
Fc1ccc(Oc2nc(-c3ccccc3)nnc2C(F)(F)F)cc1 | n | n | n | n | 50 | n | n
CCN(CC1CCCN(CCc2cccc(OC)c2)C1)C(=O)c1ccoc1C (centres undefined) | n | n | n | n | n | n | x
CC(C)Oc1ccc(CNC(=S)N/N=C/c2ccc([N+](=O)[O-])cc2)cc1 | n | n | n | n | 43 | n | n
COc1ccc(OC)c2[nH]c(=O)c(CCNS(=O)(=O)c3ccccc3)cc12 | n | n | n | n | n | n | x
C[n+]1c2n(c3ccccc31)N=C(c1cc(C(C)(C)C)c(O)c(C(C)(C)C)c1)CS2 | n | n | n | n | n | n | x
Cc1cc(C(=O)NN=C2CCCCCC2)c(C)o1 | n | x | n | n | 80.4 | n | n
CCC(=O)NCCCCCCNC(=O)CC | n | n | n | n | n | n | x
Cc1c(Cl)cccc1NC(=S)N1CCOCC1 | n | n | n | n | n | n | x
COc1ccc2nc(N3CCC(C)CC3)c(C#N)cc2c1 | n | n | n | n | 46.0 | n | n
O=C(Nc1ccc(N2CCCCC2)cc1)c1ccccn1 | n | n | n | n | 40.9 | n | 30.6
Cc1ccccc1-n1c(SCc2ccccn2)nc2n[nH]c(C)c2c1=N | n | n | n | n | 40 | n | 38
Cc1cccc(N(C)S(=O)(=O)c2ccc3[nH]cc(C(=O)N4CCOCC4)c(=O)c3c2)c1 | n | n | n | n | n | n | x
Cc1ccc(-n2nnnc2SCC(=O)NC2CCS(=O)(=O)C2)c(C)c1 (centres undefined) | n | x | n | n | n | n | x
Cc1ccc(C(=O)CSc2nccn2-c2ccccc2)cc1 | n | n | n | n | n | n | x
CC(OC(=O)c1ccc([N+](=O)[O-])o1)C(=O)Nc1nc(-c2ccc(F)c(F)c2)cs1 (centres undefined) | n | x | n | n | n | n | x
Cc1ccc(NC(=O)c2cccc(OC(F)F)c2)c(OC(F)F)c1 | n | n | n | n | n | n | x
CCOc1ccccc1Nc1nnc(SCC(=O)NC2CC2)s1 | n | x | n | n | n | n | x
O=C(CO/N=C/c1cccc([N+](=O)[O-])c1)Nc1ccc2ccccc2c1 | n | n | n | n | 44.9 | n | n
Cc1cc(C)c(C)c(S(=O)(=O)ON2C(=O)c3ccccc3C2=O)c1C | n | n | n | n | 59 | n | 61
Cc1cc(C)c(S(=O)(=O)N2CCN(C(=O)C3COc4ccccc4O3)CC2)c(C)c1 (centres undefined) | n | x | n | n | 40.0 | n | n
SMILES | V-ATPase pH | NALP1 yeast inh | NALP3 yeast inh | TIM10 inh | tim10-1 inh | tim23-1 inh | tim10-1 confirm
Cc1ccc(COc2ccsc2-c2n[nH]c(=S)n2C)cc1 | n | n | n | n | n | n | x
CC[n+]1c(/C=C2\C=C(C)CC(C)C2)sc2ccccc21 (centres undefined) | n | n | n | n | n | n | x
CCOC(=O)C1=C(CSc2nc(C)ccc2C#N)OC(N)=C(C#N)C1c1cccc(OC)c1OC (centres undefined) | n | n | n | n | 45.2 | n | 45.2
Cc1cccc(-n2ncc3c(NC(C)C)ncnc32)c1 | n | x | n | n | n | n | x
Cc1cc(Cl)n2nc(C)c(-c3ccc(Cl)cc3)c2n1 | n | n | n | n | n | n | x
CCOc1cc(C2C(C#N)=C(N)OC(C)=C2C(C)=O)cc(Br)c1O (centres undefined) | n | n | n | n | n | n | x
CC(C)(C)c1ccc(/C=C2\Oc3cc(O)ccc3C2=O)cc1 | n | n | n | n | n | n | x
CC(=O)Oc1c(C)c(=O)n(C)c2ccccc12 | n | n | n | n | n | n | x
Cc1nn(C)c(C)c1S(=O)(=O)N(CC(=O)NCc1ccco1)c1ccc(C(C)C)cc1 | x | n | n | n | n | n | x
CC(NC(=S)Nc1ccc(Cl)cc1Cl)C(c1cccs1)N1CCCC1 (centres undefined) | n | n | n | n | 41.1 | n | n
CCCCNC(=S)Nc1ccccc1Cc1ccccc1 | n | n | n | n | 41 | n | n
COC(=O)C1(Cc2cc(-c3cccc(Br)c3)no2)CCN(C(=O)OC(C)(C)C)CC1 | n | n | n | n | 41 | n | n
Cc1ccc(-c2nnc(NC(=O)c3ccc([N+](=O)[O-])o3)o2)c(C)c1 | n | x | n | n | n | n | x
O=C1C(Cc2ccccc2)Nc2ncnc(N3CCc4ccccc4C3)c2N1Cc1ccc(Br)cc1 (centres undefined) | x | x | n | n | 41.3 | n | n
Cc1cc(NC(=O)c2ccccc2Oc2ccccc2)no1 | n | n | n | n | 44 | n | 31
CC1CCCC(NC(=O)COC(=O)Cc2c[nH]c3ccccc23)C1C (centres undefined) | n | n | n | n | n | n | x
CCCCc1ccc(NC(=S)NCc2cccc(OC)c2)cc1 | n | n | n | n | 43.7 | n | n
O=c1c2ccccc2nc(SCc2ccc([N+](=O)[O-])cc2)n1-c1ccccc1 | n | n | n | n | 40 | n | 34
O=C(NC(=S)NC1CCN(Cc2ccccc2)CC1)c1ccc(F)cc1 | n | n | n | n | n | n | x
CCCCCC(=O)N1CCCC(c2nc(-c3ccc(OC)cc3)no2)C1 (centres undefined) | n | n | n | n | n | n | x
Cc1ccc(S(=O)(=O)NCC(C)n2nc(C)cc2C)cc1 (centres undefined) | n | n | n | n | n | n | x
O=C(Nc1cccc(C(F)(F)F)c1)N(Cc1ccc(Cl)cc1)CC(O)C(F)(F)F (centres undefined) | n | n | n | n | 46.5 | n | n
CCOC(=O)c1sc(NC(=O)C2CC2)nc1C | n | n | n | n | 46.7 | n | 31.8
CNc1sc(C(=O)c2ccccc2F)c(N)c1-c1nc2ccccc2s1 | n | n | n | n | 46 | n | 35
Cc1cccc(Nc2cc(C)nc3ccccc23)c1 | n | n | n | n | n | n | x
SMILES | V-ATPase pH | NALP1 yeast inh | NALP3 yeast inh | TIM10 inh | tim10-1 inh | tim23-1 inh | tim10-1 confirm
O=C(CCS(=O)(=O)c1ccc2c(c1)NC(=O)CS2)NCc1cccs1 | n | n | n | n | n | n | x
Cc1ccc(S(=O)(=O)/N=C2\C=C(Nc3cccc(C(=O)O)c3)C(=O)c3ccccc32)c(C)c1 | n | n | n | n | 44 | n | n
CCNC(=S)NNC(=O)c1cc(-c2cccnc2)nc2ccccc12 | n | n | n | n | 55 | n | 41
Cc1cccc(Oc2coc3cc(O)ccc3c2=O)c1 | n | n | n | n | 47.8 | n | n
Cc1ccc(/C(N)=N/OC(=O)N2CCOCC2)cc1 | n | n | n | n | 58 | n | 46
COc1ccc(C(=O)Oc2ccc3c(c2)OCO3)cc1OC | n | n | n | n | 41.9 | n | n
CCCCOC(=O)Nc1ccc2c(C)cc(=O)oc2c1 | n | n | n | n | n | n | x

Source: PubChem BioAssay (several laboratories)
